Where “and” joins values, the source holds several entries; their conditions need not be identical. Equal entries are not always repeated. About 83,000 compounds went through this panel and 20% of them were active in at least one assay; those are over-represented in the sample as a whole.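 A percent growth of 40 corresponds to 60% growth inhibition; 0 means no net growth; -100 means all cells died. Active threshold: below 10.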 Calls of active or inactive are those of the source.

This experiment has as its system HL-60(TB) leukemia. As to the kind of experiment: NCI-60 one-dose screen, 48 h (100 = growth as untreated, 0 = no growth, -100 = all killed). The settings on record: 10 µM unless noted.
For `O=C(N/N=C/c1ccccc1O)c1ccncc1`, the growth is 29.8% (inactive). With `COc1ccc(-c2cc(=O)c3c(O)cc(O)cc3o2)cc1`, the growth is 73.4% (inactive) and 103% (inactive). With `CCOc1nc(-c2ccccc2)cc2c(O)c(C(=O)N/N=C/c3ccccc3O)[nH]c(=O)c12`, the growth is 133% (inactive). Take `Cn1cccc1C(=O)C1C(c2cccc([N+](=O)[O-])c2)C2C3CCCCC3CN2C12C(=O)Nc1ccc(Cl)cc12` (stereo not given): the growth was 17.8% (inactive). To `COc1cc(NCCCCCNC(C)C)c2ncccc2c1` belongs 104% (inactive) and 58.4% (inactive). Regarding `NC(N)=NN=C(c1ccccc1)c1ccccc1`, the growth is -8.59% (active). To `N#CC(C#N)=C1NC(c2ccccc2)=C(c2ccccc2)C(c2ccccc2Cl)=C1C#N` belongs 79.2% (inactive).

With `Cc1cc(C(=O)c2ccc(Cl)cc2)ccc1O`, the growth is 147% (inactive). Regarding `COc1cc(C(=O)N/N=C/c2cccc([N+](=O)[O-])c2)cc(OC)c1OC`, the growth is 41.3% (inactive).

For `N=C(N=C(N)N)N1CCOCC1`, the growth is 100% (inactive) and 99.1% (inactive).

As to `COc1ccc(C2NCCc3c2[nH]c2ccccc32)cc1CN1CCN(c2ccc(F)cc2)CC1` (stereo not given), the growth was 24.7% (inactive). The result for `ClCCn1c(CCl)nc2ccc(Cl)cc21` reads -69% (active); that for `O=C(O)CCCN1C(=O)/C(=C/C(Cl)=C/c2ccccc2)SC1=S`, 7.56% (active).

In the case of `Cn1c(=O)c2[nH]c(N/N=C/c3ccccc3Br)nc2n(C)c1=O`, the growth is 106% (inactive). With `CCN(C(=O)N1CCN(c2cc3c(cc2F)c(=O)c(C(=O)O)cn3C2CC2)CC1)c1nc(-c2ccc(Cl)cc2)cs1`, the growth is -27.1% (active).

The record behind these values is PubChem BioAssay (NCI).
